Measurements published in PubChem BioAssay (NCATS).
Inconclusive results are not listed. Where a call stands in place of a potency, no number is given. The source made the active and inactive calls. Calls come from the whole dose curve; as a rule, active = well fitted inhibition curve with a large enough effect; inconclusive = small, poorly fitted or top-dose-only effect; inactive = flat fitted curve, though single readings scatter.

target: Calcium and integrin-binding protein 1 (Homo sapiens) (UniProt Q99828); experiment: Primary qHTS for Identification of Calcium Integrin Binding Protein 1 (CIB1) Competitor (AID 1508620); settings: CIB1-GST / FITC-alphaIIb peptide fluorescence polarization; series mostly up to 57.7 µM; note: top concentration of the series differs between compounds
Sequence (Q99828 whole entry, looked up): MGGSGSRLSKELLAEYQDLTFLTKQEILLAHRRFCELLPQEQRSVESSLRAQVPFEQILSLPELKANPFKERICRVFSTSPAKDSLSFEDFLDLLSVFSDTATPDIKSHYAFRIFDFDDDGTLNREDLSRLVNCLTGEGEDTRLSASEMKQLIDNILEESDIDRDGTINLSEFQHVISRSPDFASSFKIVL
How it was run: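 Fluorescence polarization competition: GST-tagged CIB1 (1 uM final) preincubated with compound 15 min at room temperature, then FITC-labelled alphaIIb peptide (100 nM final) added. After 15 min at room temperature, polarization read at Ex 480/Em 540.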

Row | SMILES | Potency
1 | O=c1cc(-c2ccccc2)oc2cc(O)cc(O)c12 | inactive
2 | COc1ncc(-c2ccc3nccc(-c4ccnnc4)c3c2)cc1NS(=O)(=O)c1ccc(F)cc1F | inactive
3 | COc1ccc2cc(-c3nc(-c4ccc(S(C)=O)cc4)[nH]c3-c3ccncc3)ccc2c1 (configuration not stated) | inactive
4 | CN(C[C@@H]1COCCO1)S(=O)(=O)Nc1ccc2ccc3ncc(-c4cnn(C)c4)cc3c(=O)c2c1 | inactive
5 | CO[C@H]1C=CC=C(C)C(=O)NC2=CC(=O)C(NCCN(C)C)=C(C[C@@H](C)C[C@H](OC)[C@@H](O)[C@@H](C)C=C(C)[C@@H]1OC(N)=O)C2=O | inactive
6 | COc1cc2nc(-c3ccc(N4CCN(C)CC4)cc3)nc(NCCN3CCOCC3)c2cc1OC | inactive
7 | COc1cc2ncnc(-n3nc(-c4ccccn4)nc3N)c2cc1OC | inactive
8 | NC(=O)NN=Cc1ccc([N+](=O)[O-])o1 | inactive
9 | CC=C(C)C(=O)O[C@H]1C(C)=C[C@]23C(=O)[C@@H](C=C(CO)[C@@H](O)[C@]12O)[C@H]1[C@@H](C[C@H]3C)C1(C)C | inactive
10 | CC[C@H]1OC(=O)[C@H](C)C(=O)[C@H](C)[C@@H](O[C@H]2O[C@H](C)C[C@H](N(C)C)[C@@H]2O)[C@](C)(OC)C[C@@H](C)C(=O)[C@H](C)[C@H]2N(CCCCn3cnc(-c4cccnc4)c3)C(=O)O[C@]12C | inactive
11 | O=C(O)C=Cc1ccc(O)c(O)c1 | inactive
12 | Clc1cc(Cl)cc(CNc2ncncc2-c2ccc3c(c2)OCO3)c1 | inactive
13 | CCOc1ccc(Nc2nc(-c3c(C)nc4ccccn34)cs2)cc1 | inactive
14 | Cc1c[nH]c(C=C2C(=O)Nc3ccccc32)c1CCC(=O)O | inactive
15 | C[C@]12CC[C@@H]3c4ccc(O)cc4CC[C@H]3[C@H]1C[C@@H](O)[C@H]2O | inactive
16 | COc1ccc2c(Oc3ccc(NC(=O)c4c(C)n(CC(C)(C)O)n(-c5ccccc5)c4=O)nc3)ccnc2c1 | inactive
17 | CCN(CC)CCOc1ccc(C(=C(Cl)c2ccccc2)c2ccccc2)cc1 | inactive
18 | C[C@@H]1CCN(C(=O)CC#N)C[C@H]1N(C)c1ncnc2[nH]ccc12 | inactive
19 | CC(C)OC(=O)CCCC=CC[C@@H]1[C@H](C=C[C@@H](O)COc2cccc(C(F)(F)F)c2)[C@H](O)C[C@@H]1O | inactive

Row | SMILES | Potency
20 | CCc1ccc(OCc2ccccc2C(=O)Nc2ccc3nc(C)cc(N)c3c2)cc1 | inactive
21 | OC[C@H]1O[C@@H](Oc2cc(O)cc(C=Cc3ccc(O)cc3)c2)[C@H](O)[C@@H](O)[C@H]1O | inactive
22 | Cn1c(N2CCCCS2(=O)=O)nc(C(=O)NCc2ccc(F)cc2)c(O)c1=O | inactive
23 | CC1(C)O[C@H]2C[C@@H]3[C@H]4CCC5=CC(=O)C=C[C@]5(C)[C@@]4(F)[C@@H](O)C[C@]3(C)[C@]2(C(=O)CO)O1 | inactive
24 | Nc1ncnc2c1ncn2[C@@H]1O[C@H](CO)C[C@@H]1O | inactive
25 | CC(=Cc1ccccc1)C=C1SC(=S)N(CC(=O)O)C1=O | inactive
26 | CC=CCC=CCCC(=O)[C@H]1O[C@@H]1C(N)=O | inactive
27 | O=C(OCC#CCSc1nnc(-c2cccc3ccccc23)o1)c1cc2ccccc2s1 | inactive
28 | Cc1ccccc1C(C(=O)NC1CCCCC1)N(C(=O)Cn1ccnc1C)c1cccc(F)c1 (configuration not stated) | inactive
29 | C[N+]1(C)[C@@H]2CC(OC(=O)[C@H](CO)c3ccccc3)C[C@H]1[C@H]1O[C@@H]12 (some centres not stated) | inactive
30 | CC(C)=CC[C@@H](O)C1=CC(=O)c2c(O)ccc(O)c2C1=O | inactive
31 | CC[C@]1(O)C[C@@H]2CN(CCc3c([nH]c4ccccc34)[C@@](C(=O)OC)(c3cc4c(cc3OC)N(C=O)[C@@H]3C45CCN4CC=C[C@](CC)([C@H]45)[C@@H](OC(C)=O)[C@]3(O)C(=O)OC)C2)C1 (some centres not stated) | inactive
32 | CC(C)n1nc(-c2ccc3oc(N)nc3c2)c2c(N)ncnc21 | inactive
33 | Nc1ncnc2c1ncn2[C@@H]1O[C@@H](CO)[C@H](O)[C@H]1O | inactive
34 | NS(=O)(=O)c1ccc(NC2=CC(=O)c3ccccc3C2=O)cc1 | inactive
35 | CC1(C)CCC[C@@]2(C)[C@@H]1CC[C@@]1(C)OC(=O)C[C@H]21 | inactive
36 | Nc1nc(F)nc2c1ncn2[C@@H]1O[C@H](COP(=O)(O)O)[C@@H](O)[C@H]1O | inactive
37 | CC(C)(C)C(=O)Oc1ccc2c(c1)nc(NC(=O)c1cccc([N+](=O)[O-])c1)n2CCCO | inactive
